Test results taken from PubChem BioAssay AID588413 (Sanford-Burnham Center for Chemical Genomics, 2011).
Among all 340,000 compounds or so, about 2,500 (0.74%) were called active. Shown is part of a subset that was picked to be rich in actives. Unmarked numbers belong to inactive results.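 How the source made its calls: active means inhibition above about 55% (limit read from the data); inactive means the rest.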

Test: Gli-Sufu pathway antagonists, primary screen, luciferase luminescence, Sufu-KO-LIGHT cells, uHTS (AID 588413);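 further: 0% = DMSO-treated cells and 100% = wells with medium but no cells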
Conditions: Sufu-KO-LIGHT fibroblasts, Gli luciferase reporter luminescence; at 5 µM; hits give high values
For `CN(C)c1cc[n+](Cc2ccccc2)cc1`, the inhibition was 55.3% (active).
With `Cc1ccc(O)c(NC(=O)COc2cc(C)ccc2C)c1` the inhibition was 63.9% (active).
`Cc1ccc(NC(=O)[C@H](Cc2ccccc2)NC(=O)C2CCNCC2)cc1` showed an inhibition of 2.89%.
`CC(=O)c1ccc(S(=O)(=O)NCCC(=O)N2CCN(c3ccccn3)CC2)cc1` gave an inhibition of -5.24%.
Compound `CCOC(=O)c1c(C)[nH]c(C(=O)NCCN2CCOCC2)c1C` has an inhibition of 17.9%.
Compound `CC1(C)CC(=O)NC=C(c2ccccc2)C1` has an inhibition of 1.28%.
With `N#Cc1ccc(CN2CCN(CC(=O)Nc3ccccc3C(=O)NC3CC3)CC2)cc1` the inhibition was -0.74%.
With `Cc1cccc2nc(CSc3nc4[nH]ncc4c(=O)n3-c3cccc(Cl)c3)cc(=O)n12` the inhibition was 67.7% (active).
Work on `O=C(CSC(=S)N1CCCCC1)c1c(F)cccc1F` yielded an inhibition of -23.9%.
With `O=c1ccc2c(-c3ccccc3S(=O)(=O)O)c3ccc(O)c(O)c3oc-2c1O` the inhibition was 9.16%.
`C=CCOC(=O)C1=C[C@H](c2ccc(Br)cc2)C[C@H](OCCCCO)O1` gave an inhibition of -1%.
Work on `Cc1cccc(NC(=O)C2CCCN2S(=O)(=O)c2ccc(F)cc2)c1C` (configuration not stated) yielded an inhibition of 10.9%.
In the case of `CC[n+]1c(C)n(-c2ccccc2)c2ccc(NC(C)=O)cc21`, the inhibition is reported as 76.3% (active).
In the case of `Fc1ccc(CNc2nc3ccccc3n3nnnc23)cc1`, the inhibition is reported as -6.79%.
`Cc1cccc(N2CC(C(=O)Nc3ccccc3N3CCCC3)CC2=O)c1C` (configuration not stated) showed an inhibition of -3.8%.
For `CCOc1ccc(-n2c(O)c(/C=N/Nc3nc(C)cc(C)n3)c3ccccc3c2=O)cc1`, the inhibition was 61.7% (active).
For `CCCc1nc(N)nc2c1C(=O)CC(C)(C)C2`, the inhibition was 77.6% (active).
Compound `CSc1ncccc1C(=O)Nc1ccc2c(c1)OCO2` has an inhibition of -2.99%.
In the case of `COc1ccc(C(=O)NCC(=O)N/N=C/c2cccnc2)cc1`, the inhibition is reported as -0.02%.
For `Cc1cc(C)c2nc(N3CCC(C(=O)NCCN4CCOCC4)CC3)sc2c1`, the inhibition was 42.9%.
In the case of `CC[n+]1cc(C)ccc1/C=C/c1ccc(N(C)C)cc1`, the inhibition is reported as 81.8% (active).
In the case of `O=C(O)CCCn1cc(NC(=O)COc2cccc(Cl)c2)cn1`, the inhibition is reported as 62.4% (active).
`CC(OC(=O)c1ccc([N+](=O)[O-])cc1)C(=O)NCC1CCCCC1` (configuration not stated) gave an inhibition of 6.02%.
In the case of `N=c1c2c3c(sc2nc2n1CCCCC2)CCCC3`, the inhibition is reported as -5.48%.
Compound `CC(C)c1ccc(Cc2nnc(NCCCO)[nH]c2=O)cc1` has an inhibition of -3.48%.
`Cc1ccc(-c2cc(C(=O)NC3CCN(Cc4ccccc4)CC3)c3ccccc3n2)cc1` showed an inhibition of 10.8%.
`O=C(COC(=O)c1ccc(O)cc1O)c1ccc2c(c1)OCCO2` gave an inhibition of -30.6%.
`COc1cc(C(F)(F)F)nc2c(Br)c(C(C)(C)C)nn12` showed an inhibition of 4.44%.
Compound `Cc1ccc(-n2ncc3c(=O)n(-c4ccc(C)c(C)c4)c(-c4ccco4)nc32)cc1` has an inhibition of 4.8%.
In the case of `O=C(O)C(c1cccs1)C1(O)CCCCC1` (configuration not stated), the inhibition is reported as 6.95%.
Compound `S=C(Cc1ccc(Cl)cc1)N1CCOCC1` has an inhibition of 2.66%.
In the case of `CNc1ccc(SC#N)cc1`, the inhibition is reported as 60.3% (active).
Work on `O=C(Nc1ccccc1C(=O)NCC1CCCO1)c1ccccc1F` (configuration not stated) yielded an inhibition of -6.12%.
With `COc1ccc(CCC(=O)c2ccc(OC)cc2)cc1` the inhibition was 1.15%.
Compound `CCCOc1ccc(Cc2c(O)nc(SC)[nH]c2=O)cc1C` has an inhibition of -2.99%.
`Cc1ccc2nc(SCC(=O)NC3CCCC3)[nH]c2c1` showed an inhibition of 19.8%.
With `COc1cccc(CC(=NO)c2cccc(OC)c2)c1` the inhibition was -2.96%.
In the case of `CN1CCN(c2cc(=O)n(-c3ccc(Cl)cc3)c(=O)[nH]2)CC1`, the inhibition is reported as 7.35%.
In the case of `COc1cccc(/C=N/NC(=O)c2[nH]nc3c2CCc2ccccc2-3)c1O`, the inhibition is reported as 81.1% (active).
In the case of `Cc1ccc(NC(=O)c2cccc(S(=O)(=O)N3CCCc4ccccc43)c2)nc1`, the inhibition is reported as -3.22%.
In the case of `CCOc1ccc(/C=C(/C#N)c2nnc(N3CCOCC3)n2-c2ccccc2)cc1OC`, the inhibition is reported as 4.23%.
For `COc1ccc(OC)c(/C=N/NC(=O)c2ccc[n+](CC(=O)c3ccccc3)c2)c1`, the inhibition was 91.4% (active).
For `c1c2c(cc3sc(N4CCCCC4)nc13)OCCO2`, the inhibition was 66.6% (active).
Compound `Cc1ccc(N2C(=O)C3C4C=CC(CC4)C3C2=O)cc1Cl` (configuration not stated) has an inhibition of 6.68%.
`Cc1cc(C(=O)N/N=C/c2ccccn2)c2ccccc2n1` gave an inhibition of 1.36%.
Compound `Cc1cc(C)c(C=NNc2nc3c([nH]2)c(=O)n(C)c(=O)n3C)c(C)c1` has an inhibition of 1.9%.
`O=[N+]([O-])c1cc([N+](=O)[O-])c(Oc2cc(F)cc(F)c2F)cc1NN1CCCCC1` gave an inhibition of -2.49%.
For `C[C@H](CO)N1C[C@H](C)[C@@H](CN(C)Cc2ccc(-c3ccccc3)cc2)Oc2ccc(NC(=O)Cn3cnnn3)cc2C1=O`, the inhibition was -7.22%.
`Cc1sc2nc(SCCO)n(-c3ccccc3)c(=O)c2c1C` gave an inhibition of 3.29%.
`CCOC(=O)c1ccc(NC(=O)Cc2cccs2)cc1` showed an inhibition of -48%.
For `Oc1ccc2ccccc2c1N=Nc1nccs1`, the inhibition was 75.4% (active).
Work on `COc1ccc(CC(=O)NCC(=O)N/N=C/c2cc(Br)ccc2OC)cc1` yielded an inhibition of -1.49%.
`CCCN(c1ccc(C)cc1)c1nc(=O)c2cccnc2s1` showed an inhibition of 11.6%.
`CN(C)c1ccc(CSc2ccccc2)cc1` gave an inhibition of -50.9%.
`Cn1c(=O)[nH]c2c(c(C(=O)O)nn2C)c1=O` showed an inhibition of -2.41%.
`Cc1ccc(OS(=O)(=O)c2ccc(-c3csc(C)n3)s2)c(C)c1` showed an inhibition of -1.77%.
`COc1ccc(OC)c(NC(=O)c2sc3nc(C)cc(C)c3c2N)c1` gave an inhibition of -3.47%.
`CC(C)c1ccc(C2C(C#N)=C(N)Oc3c2oc(CO)cc3=O)cc1` (configuration not stated) gave an inhibition of -0.24%.
`COc1cc(C2C3C(=O)N(c4ccccc4)C(=O)C3ON2c2ccccc2)ccc1O` (configuration not stated) showed an inhibition of 1.38%.
In the case of `COc1ccc(OC)c(CN2C(=O)CCC2(C)C(=O)NC2CCCCCC2)c1` (configuration not stated), the inhibition is reported as 23.4%.
With `COc1cc(Cl)c(C)cc1NC(=O)CSc1nnc(CN2CCCC2)o1` the inhibition was 1.49%.
Compound `COc1ccc(NC(=O)CCC(=O)Nc2cc(OC)c(NC(=O)c3ccco3)cc2OC)c(OC)c1` has an inhibition of 15.2%.
`CNCC(O)CN1CCN(c2ccccc2OC)CC1` (configuration not stated) gave an inhibition of 2.51%.
Compound `CCCN(C(=O)CSc1nnnn1C)c1c(N)n(Cc2ccccc2)c(=O)[nH]c1=O` has an inhibition of -4.32%.
For `CCOC(=O)CNC(=O)N1c2ccccc2Sc2ccccc21`, the inhibition was 2.43%.
Work on `NS(=O)(=O)c1cc(Cl)c(Cl)c(S(N)(=O)=O)c1` yielded an inhibition of -6.05%.
In the case of `Cc1ccc(OCCNC(=O)CN2C(=O)NC3(CCCC3)C2=O)cc1`, the inhibition is reported as -5.27%.
In the case of `CCOC(=O)CCNC(=O)N1CCCC(C(=O)c2ccccc2SC)C1` (configuration not stated), the inhibition is reported as 4.81%.
Work on `Cc1ccc(SC(=O)COc2ccc(C)c(C)c2)cc1` yielded an inhibition of -16.4%.
`COc1ccc(OC)c(CNC(=O)C2CCCN(c3nc4ccccc4o3)C2)c1` (configuration not stated) showed an inhibition of 1.69%.
For `CCNCCC(=O)N1c2ccccc2Sc2ccc(NC(=O)OCC)cc21`, the inhibition was 26.4%.
Work on `CCCOc1ccc(Cn2c(O)cc(=O)[nH]c2=O)cc1` yielded an inhibition of 9.29%.
Compound `CCOC(=O)c1ccccc1NC(=O)c1c(N)n(C)c(=O)[nH]c1=O` has an inhibition of 5.02%.
In the case of `CNC(=S)N1CCN(c2ccccn2)CC1`, the inhibition is reported as 2.59%.
Compound `CCOC(=O)c1[nH]c2ccccc2c1N=C(C)N(CC)CC` has an inhibition of 4.83%.
`COC(=O)c1ccc(NCc2cc(O)ccc2O)cc1` gave an inhibition of 3.08%.
`CCn1cc(C(=O)NCC2COc3ccccc3O2)c2cc(OC)c(OC)cc2c1=O` (configuration not stated) gave an inhibition of 10.7%.
Work on `CCCCn1c(SCC(=O)N2CCC(C(=O)OCC)CC2)nc2cc(S(N)(=O)=O)ccc21` yielded an inhibition of 6.66%.
Compound `NC(=O)c1ccc(N2CCCC2)nc1` has an inhibition of 1.14%.
For `CCN1/C(=C\c2ccc3ccccc3[n+]2CC)Sc2cc(C)ccc21`, the inhibition was 90% (active).
In the case of `COc1cccc2cc(C(N)=O)/c(=N\NC(=O)c3ccccc3)oc12`, the inhibition is reported as 61.3% (active).
In the case of `Cc1ccc(NC(=O)CN(C)CC(=O)Nc2cccc(F)c2)cc1[N+](=O)[O-]`, the inhibition is reported as 67.2% (active).
For `CN(CC(=O)O)C(=O)c1ccccc1`, the inhibition was -17.4%.
In the case of `C=CCO/N=C/C1=C(O)C(C(=O)OC)C(C)(C)CC1=O` (configuration not stated), the inhibition is reported as -5.83%.
Compound `Clc1cc(-c2ccc(/C=N/n3cnnc3)o2)ccc1Br` has an inhibition of 3.67%.
Work on `COc1cccc(/C=N/NC(=O)CNC(=O)c2ccc(S(=O)(=O)N3CCOCC3)cc2)c1OC` yielded an inhibition of 3.3%.
Work on `CCCCCN(C(=O)NC(=O)Nc1cccc(C)c1C)S(C)(=O)=O` yielded an inhibition of -3.52%.
In the case of `O=c1c2cc([N+](=O)[O-])ccc2nc2n1CCC2`, the inhibition is reported as -23.1%.
For `CCOC(=O)c1ccc(NC(=O)Cn2cnc3cc(C)c(C)cc32)cc1`, the inhibition was 65% (active).
Compound `CC(=O)c1cccc(CN2CCC(CO)(Cc3ccccc3)CC2)c1` has an inhibition of 30.4%.
Compound `COc1ccc2sc(-c3ccc(N(C)C)cc3)c(C#CCO)c2c1` has an inhibition of -3.68%.
In the case of `N#Cc1ccc(C(=O)Nc2nc(-c3cccs3)c(C(=O)C(F)(F)F)s2)cc1`, the inhibition is reported as 62.5% (active).
